rCAG binder: r(CAG) repeat RNA binding | TO-PRO-1 dye displacement fluorescence | inhibition, % at 3 µM | 370,000 tested, 1.3% active | AID 651821;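 active = inhibition above the plate cutoff, the mean of all test compounds on that plate plus 3 SD, cut at about 35% in these data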;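 note: 0% = DMSO alone and 100% = 100 µM mitoxantrone as full dye displacement; higher means more dye released from RNA so lower well fluorescence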
ALR inh: inhibitors of human sulfhydryl oxidase ALR | purified ALR, DTT oxidation, H2O2 HRP-luminol luminescence | inhibition, % (concentration not given with the values) | 290,000 tested, 3.8% active | AID 485317;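 active = mean replicate inhibition above about 79%, with every replicate also reaching it, limit read from the data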
Target sequence (P55789 whole entry, looked up): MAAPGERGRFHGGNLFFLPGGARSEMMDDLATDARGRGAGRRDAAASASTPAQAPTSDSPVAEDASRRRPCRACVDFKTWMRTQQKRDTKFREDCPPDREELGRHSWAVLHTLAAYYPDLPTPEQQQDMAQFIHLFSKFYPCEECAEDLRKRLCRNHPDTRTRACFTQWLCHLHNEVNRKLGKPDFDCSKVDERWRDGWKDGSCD
A3A deaminase: inhibitors of human APOBEC3A DNA deaminase; P31941; recombinant A3A, FAM/TAMRA ssDNA deamination fluorescence; inhibition, % at 20 µM; 330,000 tested, 0.41% active; AID 493011;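 active = at least 40% inhibition at 20 µM here, with at most 30% in a related deaminase screen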;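 note: plate controls were A3A with DMSO for no effect and wells lacking A3A enzyme for full effect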
PHOSPHO1 block: inhibitors of human PHOSPHO1 phosphatase | recombinant PHOSPHO1, absorbance phosphatase assay | inhibition, % at 13.3 µM | 290,000 tested, 1.1% active | AID 1565; in the data active = inhibition above about 60%
aDG glyco act: alpha-DG glycosylation activation; Pro5-aDG cells, alpha-DG glycosylation AlphaScreen (IIH6); 0% Pro5, 100% B10-LARGE cell signal; activation, % at 10 µM; 360,000 tested, 0.22% active; AID 624168;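 active = activation of at least 8% versus controls, or a plate z-score of at least 8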;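 note: Pro5 are CHO cells carrying HIG-tagged alpha-DG that lacks glycosylation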
APOBEC3G inh: blocks human APOBEC3G single-stranded DNA deamination; Q9HC16; recombinant A3G, ssDNA deamination FAM/TAMRA fluorescence; inhibition, % at 20 µM; 330,000 tested, 0.28% active; AID 493012;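 active = inhibition of at least 40% at 20 µM, with no more than 30% in the related APOBEC3A deaminase screen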;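 note: plate controls were DMSO wells with A3G for no effect and wells lacking A3G enzyme for full effect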
Target sequence (Q9HC16 whole entry, looked up): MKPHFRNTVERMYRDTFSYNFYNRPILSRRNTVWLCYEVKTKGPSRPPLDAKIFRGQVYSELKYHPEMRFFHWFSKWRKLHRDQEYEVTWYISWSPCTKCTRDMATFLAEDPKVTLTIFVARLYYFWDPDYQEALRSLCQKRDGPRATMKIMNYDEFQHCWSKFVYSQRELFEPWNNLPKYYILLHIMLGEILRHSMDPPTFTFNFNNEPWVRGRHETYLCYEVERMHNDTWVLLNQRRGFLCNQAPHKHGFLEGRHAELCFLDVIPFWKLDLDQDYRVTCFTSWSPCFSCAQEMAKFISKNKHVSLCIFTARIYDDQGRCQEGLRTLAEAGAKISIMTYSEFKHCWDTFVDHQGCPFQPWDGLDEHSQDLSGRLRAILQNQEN
rCAG binder conf: r(CAG) RNA repeat binding, confirmation. TO-PRO-1 dye displacement fluorescence. AID 652065. inhibition, % at 3 µM. shares compounds with rCAG binder. 4,300 tested, 70% active;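 active = inhibition above a per-plate cutoff, the mean inhibition of sample wells plus 3 SD, cut at about 35% in these data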;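 note: loss of TO-PRO-1 fluorescence as compound displaces dye from 1x1 AA loop RNA; 0% = DMSO only wells and 100% = 100 µM mitoxantrone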
dCAG dye counter: disrupts DNA CAG TO-PRO-1 complex, flagging rCAG hits | shares compounds with rCAG binder | inhibition, % at 3 µM | AID 652068 | d(CAG) DNA oligo TO-PRO-1 dye displacement, fluorescence | 4,300 tested, 94% active;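 active = inhibition above its plate's cutoff, the mean test-well inhibition plus 3 SD, cut at about 4.8% in these data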;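 note: 0% = DNA dye mix with DMSO and 100% = 100 µM mitoxantrone; hits displace the dye from DNA and so lower well fluorescence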
dCAG dye DR: counter-screen for rCAG binders: inhibitors of DNA CAG TO-PRO-1 complex; DNA CAG/GTC duplex TO-PRO-1 dye displacement fluorescence; AID 686960; shares compounds with rCAG binder; 250 tested, 20% active; IC50, µM; in the data active = IC50 below about 10 µM
Starred values were filed as active, the others as inactive; i = inactive; nt = no result given. Most compounds without a hit are left out; they make up all but 5.4% or so of the library.

SMILES	rCAG binder	ALR inh	A3A deaminase	PHOSPHO1 block	aDG glyco act	APOBEC3G inh	rCAG binder conf	dCAG dye counter	others
COC(=O)c1ccc(C2NC(=O)c3c(sc(C)c3C)N2)cc1 (configuration not stated)	-3	nt	-5	-15	0	-4	nt	nt
COc1ccc(/C(C)=N\NC(=O)c2ccco2)cc1	0	nt	nt	nt	nt	nt	nt	nt
COC(Cc1n[nH]c(=S)n1-c1ccc(Cl)cc1)OC	-3	38	-2	-76	0	3	nt	nt
Cc1ccccc1C(=O)N[C@H](C(=O)N1CCC[C@H]1C(=O)NCCc1ccccc1Cl)C(C)C	-1	nt	nt	nt	nt	nt	nt	nt
CC(=O)Oc1ccc(C(=O)Nc2cccc(C(=O)Nc3ccccc3C(=O)O)c2)cc1	50*	74	0	40	0	-4	44*	12*
CCOc1cc(/C=C2\SC(=Nc3ccccc3)N(c3ccccc3)C2=O)ccc1OCC(=O)O	65*	52	5	18	0	-2	71*	30*	dCAG dye DR=i
CCCCN1Cc2c(nc3cc(-c4ccco4)[nH]n3c2=O)C1=O	66*	11	96	24	0	83	9	2
Cc1ccccc1S(=O)(=O)NC(=O)C1(C)CCN1C(=O)c1ccccc1CCc1ccccc1 (configuration not stated)	50*	nt	nt	nt	1	nt	41*	10*
Cc1cccc(N=Cc2[nH]c3ccc(Br)c(Cl)c3c2O)c1	3	nt	nt	12	6	nt	nt	nt
Cc1cc(=O)[nH]c(Nc2ccc(Cl)cc2)n1	9	nt	-7	13	1	-8	nt	nt
Cc1ccc(O)c(-c2cc(C(=O)Nc3ccc(S(=O)(=O)Nc4nccc(C)n4)cc3)[nH]n2)c1	59*	4	4	-20	0	-1	49*	17*
CN(CCOC(=O)c1occ2ccccc12)C1CN(Cc2cn(Cc3ccccc3Cl)nn2)S(=O)(=O)C1 (configuration not stated)	2	nt	nt	nt	nt	nt	nt	nt
COc1ccc(Nc2nc(-c3ccccc3)nc3ccccc23)cc1	11	2	-1	-4	0	-6	nt	nt
O=c1c(Cl)c(NCc2ccccc2Cl)cnn1C12CC3CC(CC(C3)C1)C2	-3	-6	5	-13	0	0	nt	nt
Cc1ccccc1-c1nc(CS(=O)(=O)CC(=O)N2CCN(C)CC2)c(C)o1	-2	-12	-2	34	0	0	nt	nt
O=C(COc1ccccc1Cl)Nc1cccnc1	-2	-9	0	18	0	0	nt	nt
COc1cccc(C2C(C(=O)c3cc4ccccc4o3)=C(O)C(=O)N2c2cc(C)on2)c1 (configuration not stated)	48*	98*	-2	32	0	1	52*	18*
COc1ccc(Cl)cc1NC(=O)CSc1nc(-c2ccccc2)cc(=O)[nH]1	43*	-2	-7	24	0	6	68*	30*
O=C(NCc1ccccc1)C(c1ccco1)N1CCN(CCN2CCOCC2)CC1 (configuration not stated)	2	nt	nt	nt	nt	nt	nt	nt
CCOC(=O)N1CCN(C(=O)C[C@H]2C[C@@]3(C(=O)OC)C(=C[C@H](C(C)C)O[C@@H]3C3CC3)N(CCc3ccc(OC)c(OC)c3)C2=O)CC1	2	nt	nt	nt	nt	nt	nt	nt
Nc1ncnc2oc(-c3ccco3)c(-c3ccco3)c12	68*	-14	84	13	1	84	27	16*
COc1cccc(/C=N/NC(=O)CNC(=O)c2cccs2)c1O	0	nt	-2	25	0	-7	nt	nt
COc1cc(NC(=O)Nc2ccc(Cl)c(Cl)c2)c(C(=O)O)cc1OC	70*	17	0	13	0	-4	54*	15*
O=S(=O)(Nn1c(O)c(C=C2N=c3ccccc3=N2)sc1=S)c1ccccc1	89*	nt	-4	15	0	-7	72*	37*
CC(C)n1nnnc1C1(C)CN(S(C)(=O)=O)CC(=O)N1Cc1cccc(C(F)(F)F)c1 (configuration not stated)	3	nt	nt	nt	nt	nt	nt	nt
SMILES	rCAG binder	ALR inh	A3A deaminase	PHOSPHO1 block	aDG glyco act	APOBEC3G inh	rCAG binder conf	dCAG dye counter	others
Cn1c(O)c(/C=N/NC(=O)c2cc3ccccc3cc2O)c2ccccc21	95*	nt	-8	30	0	-15	90*	75*
O=C(NCC(c1cccs1)N1CCOCC1)c1ccccc1NS(=O)(=O)c1cccc([N+](=O)[O-])c1 (configuration not stated)	48*	17	3	4	0	3	40*	11*
O=C(CSc1nnc(CNC(=O)c2c(F)cccc2Cl)o1)NCc1ccc2c(c1)OCO2	0	-13	3	36	0	3	nt	nt
CC(Nc1cccc2ccccc12)C(=O)N/N=C/c1ccc([N+](=O)[O-])cc1 (configuration not stated)	19	-8	2	16	0	-3	nt	nt
O=C(N[C@@H](Cc1cccnc1)C(=O)N1CCC[C@H]1C(=O)NCc1ccccc1)c1ccc(Cl)c(Cl)c1	1	nt	nt	nt	nt	nt	nt	nt
Cc1ccc(-c2[nH]nc(N)c2N=Nc2cccc(Cl)c2C)cc1	42*	nt	nt	19	0	nt	23	12*
COc1cccc(/C=C2\SC(=S)NC2=O)c1OS(=O)(=O)c1ccc(NC(C)=O)cc1	69*	20	1	-6	0	-2	32	9.3*
Cc1ccc(-c2nn(-c3ccccc3)cc2/C=N/NS(=O)(=O)c2ccccc2)cc1	37*	0	-3	38	0	-4	41*	14*
Cc1ccc(-n2c(C)cc(C(=O)NS(=O)(=O)c3ccc(C)cc3)c2C)cc1	40*	54	-7	1	0	-9	27	9.7*
C=CCC[C@@H](CCCCC)OC(=O)/C=C/[C@H](O)[C@@H](O)C[C@H](O)CC=C	0	nt	nt	nt	0	nt	nt	nt
NC(=O)CSc1nnc(COc2ccccc2)n1C1CCCCC1	-5	nt	nt	20	0	nt	nt	nt
S=c1[nH]nc(-c2cc(-c3ccccc3)n[nH]2)n1/N=C/c1cccc2ccccc12	79*	nt	nt	nt	nt	nt	78*	40*
CCc1ccc(N=C2NC(=O)/C(=C/c3ccc(OCC(=O)O)cc3)S2)cc1	49*	98*	-5	36	0	-2	40*	10*

Screening data from PubChem BioAssay.
